# Reference: PubChem BioAssay (NCI)
# This is part of a sample that, as a whole, favours compounds with a hit. Of some 83,000 tested, about 20% had one in any assay.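 Values shown are percent growth following 48 h exposure of cells in 96-well plates to a single concentration of compound; below 10 was considered active.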 Unmarked numbers belong to inactive results. Calls of active or inactive are those of the source.
# Key:
# Assay in all cases: NCI-60 one-dose screen, 48 h (100 = growth as untreated, 0 = no growth, -100 = all killed)
# Conditions in all cases: 10 µM unless noted
# SR leukemia = test system: SR leukemia
# RPMI-8226 leukemia = test system: RPMI-8226 leukemia
# OVCAR-8 ovarian = test system: OVCAR-8 ovarian
# OVCAR-5 ovarian = test system: OVCAR-5 ovarian
# OVCAR-4 ovarian = test system: OVCAR-4 ovarian
# OVCAR-3 ovarian = test system: OVCAR-3 ovarian
# NCI/ADR-RES ovarian = test system: NCI/ADR-RES ovarian
# IGROV1 ovarian = test system: IGROV1 ovarian
# HS 578T breast = test system: HS 578T breast
# SK-OV-3 ovarian = test system: SK-OV-3 ovarian
SMILES,growth (SR leukemia),growth (RPMI-8226 leukemia),growth (OVCAR-8 ovarian),growth (OVCAR-5 ovarian),growth (OVCAR-4 ovarian),growth (OVCAR-3 ovarian),growth (NCI/ADR-RES ovarian),growth (IGROV1 ovarian),growth (HS 578T breast) [%],growth (SK-OV-3 ovarian) [%]
Cc1cc(C(=O)NN)c(C#N)c(=O)[nH]1,116%,91.2%,100%,106%,107%,112%,99.1%,,,
O=C(c1cccc(C(=O)c2ccc3c4c(cccc24)C(=O)N(c2ccccc2)C3=O)c1)c1ccc2c3c(cccc13)C(=O)N(c1ccccc1)C2=O,57.4%,72.4%,88.8%,111%,77.4%,98.8%,96.9%,104%,97.6,
Cc1cc2nc(C)c(C)nc2cc1C,96.8%,89.5%,94.2%,95.3%,,105%,101%,97%,108,99.5
Clc1ncnc2nc[nH]c12,102%,88.8%,102%,101%,103%,98.1%,103%,,98,
NC(CSSCC(N)C(=O)O)C(=O)O (centres undefined),-20.7% (active),53.6%,2.42% (active),-5.59% (active),35.4%,4.66% (active),84.8%,31.8%,50.3,
Cc1cc(CO)c(O)c(CO)c1,77.8%,91%,105%,101%,122%,113%,96.1%,108%,,
CC(C)Sc1ncnc2nc[nH]c12,122%,118%,107%,101%,115%,120%,102%,,139,
Cc1ccc2[nH]c3ccccc3c2c1,79.6%,106%,98.4%,105%,100%,104%,109%,107%,106,
NC(CO)(CO)c1ccccc1,96.7%,94.2%,103%,101%,104%,97.5%,111%,104%,95.5,
c1cc(CNCCNCc2ccncc2)ccn1,130%,97.1%,97%,115%,,118%,108%,113%,113,104
O=C(O)Cc1cccc2ccccc12,94.5%,104%,110%,102%,122%,111%,100%,112%,,
C/C(=N\N=C(/C)c1cccc([N+](=O)[O-])c1)c1cccc([N+](=O)[O-])c1,86.4%,87.7%,79.6%,97.9%,42.1%,58.1%,93.9%,104%,78.8,
CC(=O)CSc1ncnc2nc[nH]c12,87.8%,76.6%,99.2%,95.8%,66.9%,91.5%,101%,,116,
CC12CCC3c4ccc(O)cc4CCC3C1CCC2=O (centres undefined),67.4%,98.8%,100%,112%,106%,112%,111%,,104,
CC1CC2C3CCC4=CC(=O)CCC4(C)C3CCC2(C)C1(O)C(=O)CO (centres undefined),107%,77.1%,105%,104%,,132%,114%,117%,123,102
O=C(Nc1ccc([N+](=O)[O-])cc1)C(=O)Nc1ccc([N+](=O)[O-])cc1,101%,105%,86.4%,102%,121%,103%,105%,105%,95,
Cc1ccc(O)c(N)c1,113%,55.7%,104%,115%,111%,118%,107%,,106,
NNc1ncnc2nc[nH]c12,32.5%,13.4%,16.4%,63.7%,44.6%,79%,42.7%,,84.8,

SMILES,growth (SR leukemia),growth (RPMI-8226 leukemia),growth (OVCAR-8 ovarian),growth (OVCAR-5 ovarian),growth (OVCAR-4 ovarian),growth (OVCAR-3 ovarian),growth (NCI/ADR-RES ovarian),growth (IGROV1 ovarian),growth (HS 578T breast) [%],growth (SK-OV-3 ovarian) [%]
O=Cc1ccc(O)c(O)c1,82.9%,87.5%,95.8%,96.2%,97.1%,96.3%,93.1%,88.8%,133,
O=C(c1ccccc1O)N1CCCC1,99.5%,94.8%,99.3%,98.9%,109%,110%,101%,103%,111,
O=c1[nH]c(=O)c2cc(Cl)cc(Cl)c2[nH]1,94.3%,104%,101%,116%,101%,126%,131%,90.6%,,
COc1ccc(C(=O)C(=O)c2ccccc2)cc1,95.9%,103%,105%,101%,100%,108%,104%,102%,,
O=C1NCC2CCCC1C2 (centres undefined),110%,118%,99.3%,107%,103%,114%,106%,107%,,
CC(=O)O[C@H]1CC[C@]2(C)C3=C(C(=O)C[C@H]2C1(C)C)[C@]1(C)CC[C@H]([C@H](C)CCC(=O)O)[C@@]1(C)CC3=O,82.6%,101%,109%,100%,94.7%,102%,100%,103%,119,
CC1CC(C)S(=O)(=O)C1 (centres undefined),97.9%,109%,92%,108%,,111%,111%,118%,125,120
O=C(O)CSCC(=O)Nc1cc(C(F)(F)F)ccc1Cl,96.1%,106%,,104%,119%,113%,117%,112%,101,109
OC(CCN1CCCCC1)(c1ccccc1)c1ccccc1,104%,100%,99%,,99.8%,112%,100%,106%,107,112
CCN(C(=O)Nc1ccccc1Cl)c1ccccc1,81.4%,107%,101%,97.1%,,116%,107%,103%,102,113
CSc1nsc(N)n1,98.4%,114%,,107%,104%,110%,101%,97.6%,90.7,105
COC1OC(CO)C(OC)C(O)C1O (centres undefined),93.8%,101%,105%,,98.5%,112%,93.5%,102%,112,
CC(=O)Nc1ccc(C(=O)c2ccc(S(=O)(=O)Nc3ccccc3)cc2)cc1,105%,68.1%,84%,,95.5%,105%,30.6%,,127,104
CCCCCC/C=C\CCCCCCCCCc1cc(O)cc(OC)c1O,0.217% (active),-7.09% (active),-26.1% (active),,-19.5% (active),13.6%,-5.84% (active),-45.4% (active),44.9,
C=CC(C)C(C)(C)O (centres undefined),97.6%,109%,,98.7%,113%,102%,98.3%,102%,96.3,106
CCOc1ccncc1[N+](=O)[O-],102%,112%,97.5%,,116%,106%,106%,118%,112,110
CC(C)(C)[Si](C)(C)OCC1OC(n2cnc3c(N)ncnc32)CC1OS(C)(=O)=O (centres undefined),107%,103%,98.6%,,108%,104%,103%,114%,89.8,101
